Reference: PubChem BioAssay AID1159580 (chemical genetic matrix, 2015)
“And” between values parts separate entries of the source, which are not always exact repeats. Identical values can stand only once. Among all 5,500 compounds or so, about 2,000 (36%) were called active. About 18% were inconclusive and are not listed. Cut-off read from the data, not from the text of the source: active = normalized growth mostly below about 0.91 (no sharp cut-off); inconclusive = no clear call, values can overlap the other calls; inactive = mostly above about 0.92. This is one part of the list.

Assay: chemical genetic growth profiling, strain panel (AID 1159580);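 note: tested at 20 µM; growth read once vehicle control cultures reached saturation at 30 °C; 1 = growth at the plate median or of vehicle wells; lower values mean less growth of the strain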
Conditions: S. cerevisiae deletion strains, growth OD

Measured: normalized growth

CNC(C)(C)Cc1ccccc1
inactive: locus YAL013W, strain DEP1, hits give low values 1.01 | locus YAL021C, strain ccr4, hits give low values 0.997 | locus YAL026C, strain drs2, hits give low values 1.01 | locus YAL030W, strain snc1, hits give low values 1.01 | locus YBL061C, strain skt5, hits give low values 1.02 | locus YBR009C, strain hhf1, hits give low values 1.02 | locus YBR021W, strain FUR4, hits give low values 1.01 | locus YBR023C, strain chs3, hits give low values 1.02 | locus YBR171W, strain sec66, hits give low values 1.02 | locus YBR229C, strain ROT2, hits give low values 1.01 | locus YBR231C, strain swc5, hits give low values 1.02 | locus YBR279W, strain paf1, hits give low values 1.01 | locus YCL011C, strain gbp2, hits give low values 1.02 | locus YCL016C, strain dcc1, hits give low values 1.02 | locus YCL029C, strain bik1, hits give low values 1 | locus YCL061C, strain MRC1, hits give low values 1.01 | locus YCL069W, strain vba3, hits give low values 1.01 | locus YCR088W, strain abp1, hits give low values 1.01 | locus YDL005C, strain med2, hits give low values 1.02 | locus YDL035C, strain GPR1, hits give low values 1.02 | locus YDL040C, strain nat1, hits give low values 1.01 | locus YDL074C, strain BRE1, hits give low values 0.988 | locus YDL101C, strain DUN1, hits give low values 1.01 | locus YDL134C, strain PPH21, hits give low values 1.02 | locus YDL185W, strain tfp1, hits give low values 1.01 | locus YDL192W, strain arf1, hits give low values 1 | locus YDR001C, strain nth1, hits give low values 1 | locus YDR069C, strain doa4, hits give low values 1.02 | locus YDR101C, strain arx1, hits give low values 1.02 | locus YDR137W, strain rgp1, hits give low values 0.958 | locus YDR150W, strain NUM1, hits give low values 1 | locus YDR159W, strain sac3, hits give low values 1 | locus YDR162C, strain NBP2, hits give low values 1.02 | locus YDR195W, strain ref2 1.02 | locus YDR297W, strain sur2, hits give low values 1.02 | locus YDR318W, strain mcm21, hits give low values 1.02 | locus YDR334W, strain swr1, hits give low values 0.991 | locus YDR335W, strain msn5, hits give low values 1.01 | locus YDR388W, hits give low values 1.01 | locus YDR392W, strain spt3, hits give low values 1.01 | locus YDR502C, strain sam2, hits give low values 0.993 | locus YEL003W, strain gim4, hits give low values 1.01 | locus YEL037C, strain rad23, hits give low values 1.01 | locus YEL061C, strain CIN8 (second series), hits give low values 1 | locus YEL061C, strain CIN8, hits give low values 1 | locus YER015W, strain faa2, hits give low values 1.02 | locus YER016W, strain bim1, hits give low values 1.01 | locus YER110C, hits give low values 0.999 | locus YER111C, strain swi4, hits give low values 0.988 | locus YER155C, strain BEM2 (second series), hits give low values 0.996 | locus YER155C, strain BEM2, hits give low values 1.01 | locus YER167W, strain BCK2, hits give low values 1.03 | locus YFR010W, strain ubp6, hits give low values 1.02 | locus YGL078C, strain dbp3, hits give low values 0.998 | locus YGL086W, strain mad1, hits give low values 0.997 | locus YGL167C, strain pmr1, hits give low values 1.01 | locus YGL173C, strain kem1, hits give low values 1.02 | locus YGL227W, strain vid30, hits give low values 1.02 | locus YGL240W, strain doc1, hits give low values 1.02 | locus YGL248W, strain PDE1, hits give low values 0.996 | locus YGL253W, strain hxk2, hits give low values 1.03 | locus YGR078C, strain PAC10, hits give low values 0.994 | locus YGR135W, strain pre9, hits give low values 1.03 | locus YGR252W, strain gcn5, hits give low values 1 | locus YHR013C, strain ard1, hits give low values 1.04 | locus YHR027C, strain rpn1, hits give low values 1.02 | locus YHR030C, strain SLT2, hits give low values 1.01 and 1.04 | locus YHR079C, strain IRE1 (second series), hits give low values 1 | locus YHR079C, strain IRE1, hits give low values 1.04 | locus YHR094C, strain hxt1, hits give low values 1 | locus YHR129C, strain ARP1, hits give low values 1.01 | locus YHR142W, strain chs7, hits give low values 1.01 | locus YHR200W, strain rpn10, hits give low values 1.01 | locus YIL066C, strain RNR3, hits give low values 1 | locus YIL073C, strain SPO22, hits give low values 1.06 | locus YIL125W, strain kgd1, hits give low values 0.996 | locus YIR030C, strain dcg1, hits give low values 1.01 | locus YJL092W, strain hpr5, hits give low values 1.01 | locus YJL095W, strain BCK1 (second series), hits give low values 1.01 | locus YJL095W, strain BCK1, hits give low values 0.99 and 1.04 | locus YJL115W, strain asf1, hits give low values 1.01 | locus YJL129C, strain trk1, hits give low values 0.983 | locus YJL134W, strain LCB3, hits give low values 1.01 | locus YJL154C, strain vps35, hits give low values 1 | locus YJL164C, strain tpk1, hits give low values 1.02 | locus YJL166W, strain qcr8, hits give low values 1.02 | locus YJL168C, strain set2, hits give low values 1 | locus YJL187C, strain SWE1 (second series), hits give low values 0.986 | locus YJL187C, strain SWE1, hits give low values 1.02
